pAkt inh – blocks phosphorylation of Akt; 0.32% of 360,000 active; AID 651550; activity change, % for hits at 50 µM; Neuro2A IGF-stimulated pAkt S473 HTRF, 20 min; active compounds read low; in the data active = activity change below about -80%; inconclusive = mostly about -51% to -80%; also: % is scaled to controls: 0 for no effect and ±100 for the full control effect
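Neuro2A cells (4,500/well, DMEM with 0.5% FBS) were treated with compound at a single 50 µM final concentration, stimulated with 6 nM IGF for 20 min at 37 °C, and lysed. Phospho-Akt Ser473 was read by HTRF as 665/615 ratio ×10^4.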
CCT chaperon mod – cytosolic chaperonin activity modulation | purified chaperonin ATPase assay, HTRF ADP detection, 30 min | activity change, % (no concentration beside the values), hits read low | 0.3% of 360,000 active | AID 651819; in the data active = activity change below about -30%; also: % is scaled to controls: 0 for no effect and ±100 for the full control effect
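ATPase activity: ADP formed was measured by HTRF Transcreener (665/615 nm ratio) after 30 min at 37 deg C with 10 uM ATP. Compounds screened at one 76 uM concentration against 40 or 20 nM TRiC in Tris pH 7.4/KCl/MgCl2/DTT buffer.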
GLS inh – glutaminase GLS (human) inhibition. GLS enzymatic activity, qHTS titration. AID 624170. 0.21% of 410,000 active. Potency, µM (doses to about 45.5 µM), without a hit: at the highest dose activity change, negative = inhibition, usual class: inhibitors; also: potency is read from the fitted curve at half-maximal effect; % is scaled to controls: 0 for no effect and ±100 for the full control effect
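Human kidney-isoform GLS in 45 mM KH2PO4 pH 8.2, 0.02% Tween-20, with compound, started with 1mM L-Glutamine (added stock). Glutamate oxidase/HRP/Amplex red coupled fluorescence read at start and after 30 min at RT.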
Mm-Cpn inhibitor – M. maripaludis TRiC chaperonin inhibition; purified Mm-Cpn ATPase, ADP Transcreener TR-FRET; Potency, µM (highest dose often 76.9 µM), inactives show at the top dose activity, negative = inhibition, actives largely listed as inhibitors; 0.031% of 330,000 active; also: potency is read from the fitted curve at half-maximal effect; % is scaled to controls: 0 for no effect and ±100 for the full control effect; nearly all actives have a fitted effect of over 80% in size
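TR-FRET (320 nm excitation; 590 and 665 nm emission) reports ADP made from 10 uM ATP by 25 nM enzyme; compounds were preincubated 10 min, reaction run 30 min, both at 37°C.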
Glioma ERSR ind – induces the endoplasmic reticulum stress response in human glioma cells; U87-MG GRP78 promoter luciferase reporter, 16 h; Potency, µM, for the others: at the top dose activation, actives largely listed as activators; 0.02% of 420,000 active; also: potency is read from the fitted curve at half-maximal effect; series mostly up to about 76 µM; % of control where 0% means no effect; nearly all actives have a fitted effect of over 35% in size
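ERSR induction read as luciferase luminescence (Bright-Glo, 10 min at room temperature) in stably transfected human U87-MG glioma cells exposed to compounds for 16 h, using GRP78 as sensor.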
IDH1 R132H inh – inhibitors of human mutant IDH1 R132H | O75874 | IDH1-R132H enzyme, NADPH consumption, diaphorase/resazurin fluorescence | Potency, µM (highest dose often 76.6 µM), for the others: top-dose activity change, negative = inhibition, usual class: inhibitors | 0.093% of 390,000 active; also: potency is read from the fitted curve at half-maximal effect; % is scaled to controls: 0 for no effect and ±100 for the full control effect; nearly all actives have a fitted effect of over 65% in size
Target sequence (O75874 whole entry R132H, stated change not applied): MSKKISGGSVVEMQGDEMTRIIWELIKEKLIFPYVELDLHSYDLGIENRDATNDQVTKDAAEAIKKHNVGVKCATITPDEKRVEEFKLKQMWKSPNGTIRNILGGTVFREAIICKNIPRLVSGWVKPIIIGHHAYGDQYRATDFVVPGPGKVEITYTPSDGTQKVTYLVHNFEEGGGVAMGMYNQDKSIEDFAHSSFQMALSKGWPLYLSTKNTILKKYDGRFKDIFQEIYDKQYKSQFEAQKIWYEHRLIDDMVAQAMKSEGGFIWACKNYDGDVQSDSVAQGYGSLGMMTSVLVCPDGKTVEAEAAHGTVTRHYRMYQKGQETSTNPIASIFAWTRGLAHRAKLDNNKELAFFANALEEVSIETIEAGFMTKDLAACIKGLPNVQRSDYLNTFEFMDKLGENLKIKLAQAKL
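IDH1-R132H (0.5 ug/mL) preincubated 30 min with compound, then NADPH (0.016 mM) and alpha-KG (2 mM) added; 80 min at RT, pH 7.5. Remaining NADPH coupled via diaphorase/resazurin to fluorescence (540/590 nm); concentration-response curves normalized to no-enzyme control.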
* hit, by the source's call; i = inactive; ? = inconclusive; · = not tested or not shown; [ ] = remark or other dose. This is a sample that favours compounds with a hit; in the whole collection about 0.85% have one here. Unless noted, calls follow the shape of the dose curve; as a rule, active = well fitted curve in the direction sought with a large enough effect; inconclusive = small, poorly fitted or top-dose-only effect, or another doubt; inactive = no such curve, though single readings can be large; an effect the other way counts as inactive or inconclusive.

SMILES	pAkt inh	CCT chaperon mod	GLS inh	Mm-Cpn inhibitor	Glioma ERSR ind	IDH1 R132H inh
CC(C)c1c(C(=O)N(C)Cc2cccc3ncccc23)cnn1-c1nccc(-c2ccco2)n1	·	·	·	·	-3%	·
CC(C)CN1CCNC(=O)C1CC(=O)NCCc1cnn(-c2ccccc2)c1 (configuration not stated)	i	1	19%	2%	-2%	6%
CCOC(=O)c1ccc(NC(=O)CC2C(=O)OCCN2CC)cc1 (configuration not stated)	i	-1	12%	0%	-2%	-7%
CN1C(=O)N(CC(=O)N2CCN(S(=O)(=O)c3ccc4c(c3)CCC4)CC2)C(=O)C12CCCCC2	i	-1	-14%	-3%	1%	0%
COC(=O)c1ccccc1Nc1ccccc1	i	-32*	0%	-1%	1%	0%
CN[C@H](CC(C)C)C(=O)N[C@H]1C(=O)N[C@@H](CC(N)=O)C(=O)N[C@H]2C(=O)N[C@H]3C(=O)N[C@H](C(=O)N[C@H](C(=O)O)c4cc(O)cc(O)c4-c4cc3ccc4O)[C@H](O)c3ccc(c(Cl)c3)Oc3cc2cc(c3O[C@@H]2OC(CO)[C@@H](O)[C@H](O)[C@H]2O[C@H]2C[C@](C)(N)[C@H](O)[C@H](C)O2)Oc2ccc(cc2Cl)[C@H]1O (some centres not stated)	·	·	-7%	·	-3%	·
COc1ccccc1C(=O)NNc1ncc(C)s1	i	2	6.3µM*	0%	-1%	-1%
CCN(CC)S(=O)(=O)c1cc(C(=O)Nc2ccc(Cl)cn2)ccc1C	-114%*	0	-4%	1%	1%	3%
COc1ccccc1-c1ccnc(-n2ncc(C(=O)N(C)C(C)c3nc(C)cs3)c2C2CC2)n1 (configuration not stated)	·	·	·	·	4%	·
COC(=O)[C@@H]1CCCN1C(=O)c1cc(NC(=O)C2CCC2)c2c(c1)nc(-c1ccncc1)n2C	·	·	·	·	-2%	·
CC(NC(=O)c1cccnc1)c1nnc2n1CCN(Cc1ccc(-c3ccccc3Cl)o1)CC2 (configuration not stated)	·	·	·	·	-1%	·
O=c1c2cc(C(F)(F)F)ccc2sn1-c1ccccc1	i	0	11µM*	·	2%	-1%
CCOc1ccc(-n2c(=S)sc3c(=O)[nH]c(SCC(=O)N4CCC(C)CC4)nc32)cc1	i	1	7.1µM*	1%	-2%	-1%
O=C(O)c1ccc(Cl)c(S(=O)(=O)NCC2CCCO2)c1 (configuration not stated)	i	1	10µM*	2%	-4%	0%
COc1ccccc1/C=C/CN1CCC(Oc2cc(C(=O)NC3CC3)ccc2OC)CC1	i	-34*	-3%	2%	-3%	-1%
Cc1cccc(C)c1NC(=O)C(=O)c1cn(C)c2ccccc12	i	1	-10%	56µM*	-3%	11%
COc1ccc(/C=N\NC(=O)CNC(=O)C(c2ccccc2)c2ccccc2)cc1[N+](=O)[O-]	i	1	0%	1%	-1%	7%
CC1CCC(NC(=O)C2(C)CCC(=O)N2Cc2cccnc2)CC1 (configuration not stated)	i	-36*	-2%	-1%	-3%	0%
Cc1cc(N2CCCCCC2)nc2ccc(F)cc12	-92%*	-3	4%	·	-2%	2%
CSCCC(NC(=O)OC(C)(C)C)C(=O)Oc1ccc2c(=O)c(-c3ccc4c(c3)OCCO4)coc2c1 (configuration not stated)	-85%*	-1	-3%	-2%[15.4 µM]	-10%	6%
CCOc1ccc(/C=N/OCC(=O)Nc2cc(S(=O)(=O)N3CCOCC3)ccc2OC)cc1	i	-84*	-1%	·	2%	-1%
CCCn1c(N)c(N2CCCCC2)c(=O)n(CC(=O)Nc2ccccc2)c1=O	i	-3	13%	-1%	3%	-6%
O=c1c2ccccc2oc2cc(-c3ccc4cc[nH]c4c3)ccc12	i	-44*	6%	2%	-1%	0%
O=S(=O)(NCc1cccnc1)c1ccc(Cl)c2ccccc12	i	-1	-1%	0%	-4%	4%
O=C(NC[C@@H]1CCCN2CCCC[C@H]12)c1cnn(-c2nccc(-c3cc4ccccc4o3)n2)c1C1CC1	·	·	·	·	-6%	·
SMILES	pAkt inh	CCT chaperon mod	GLS inh	Mm-Cpn inhibitor	Glioma ERSR ind	IDH1 R132H inh
COc1ccc(-c2cc(C)cc3c2OC(CNC(=O)c2cc(C(C)C)on2)C3)nn1 (configuration not stated)	·	·	·	·	-4%	·
O=C(O)CCC(=O)Nc1ccc(Cc2ccc(NC(=O)CCC(=O)O)c(O)c2)cc1O	i	-1	1.4µM*	3%	-5%	3%
Cc1c(OCc2ccccc2)c(=O)ccn1Cc1ccc(Cl)cc1	-115%*	1	-4%	-3%	-7%	3%
COCC1CCCN(Cc2ccc3c(c2)CN(C(=O)c2ccc(-n4cccn4)cc2)CCO3)C1 (configuration not stated)	·	·	·	·	-1%	·
CCN1CCC[C@@H]1CNC(=O)c1cc(S(=O)(=O)CC)ccc1OC	·	·	-3%	·	-5%	·
O=S(=O)(NCc1cccnc1)c1ccc(Cl)c(Cl)c1Cl	i	-48*	-1%	0%	-4%	0%
Cn1c(NC(=O)c2ccc(Br)o2)cc(=O)n(C)c1=O	-116%*	0	-8%	2%	2%	-2%
NC(=O)Cc1ccc(Nc2nnc(-c3ccc(O)cc3)c3ccccc23)cc1	i	0	11µM*	-5%	-3%	8%
CCOC(=O)/C(C#N)=C/c1ccc(OCC(=O)Nc2cc(C)ccc2C)c(OC)c1	-82%*	-2	9%	-1%	0%	-5%
Cc1ncc2c(c1CNS(=O)(=O)N(C)C)CCN(C(=O)/C=C/c1cccc(F)c1)C2	·	·	·	·	-5%	·
COc1cccc(CNC(=O)c2c(OC)cc(=O)n3c2CCN(C(=O)c2ccc(C)nc2)CC3)c1	·	·	·	·	-3%	·
CN(C)c1nc2cc3c(cc2cc1CN(CC1CCCO1)C(=O)/C=C/c1cccs1)OCO3 (configuration not stated)	·	·	·	·	-5%	·
O=C1O[C@H]2[C@@H](OC(O)[C@@H]2O)[C@H]1O (some centres not stated)	·	·	8%	·	-4%	·
CCN1CCCC1CNC(=O)c1cnn(-c2nccc(-c3cc4ccccc4o3)n2)c1C1CC1 (configuration not stated)	·	·	·	·	-5%	·
O=C(Nc1ccc(Cc2ccc(NC(=O)C3CC3)c(O)c2)cc1O)C1CC1	i	2	-1%	1%	-5%	3%
CCOC(=O)C1=C(C)NC2=C(C(=O)C(C(=O)OCC)C(c3cccc(OC)c3)C2)C1c1ccccn1 (configuration not stated)	i	3	17%	-2%	-9%	7%
COCCNC(=O)C1CCN(S(=O)(=O)N2CCC3(CC2)OCCO3)CC1	-82%*	1	-4%	0%	-3%	0%
CC(C)C(C)(C#N)NC(=O)CSc1nc(C2CCCCC2)n(-c2ccccc2)n1 (configuration not stated)	i	-33*	1%	2%	-3%	6%
